TAR Tat displ = TAR RNA-Tat peptide displacers, HIV-1, primary screen, biochemical, FRET, FAM/TAMRA-labeled Tat. z-score (test concentration not listed). AID 1259389, 2018. hit rate 0.6% among 100,000. HIV-1 TAR RNA, Tat peptide displacement FRET; hits give high values; active means z-score of 3 or more in at least 2 runs
CDC25B CDK2 inh = primary biochemical HTRF screen for blockers of M-phase inducer phosphatase 2 binding to CDK2/cyclin A | hit rate 0.72% among 94,000 | z-score (no concentration beside the values) | HTRF CDC25B-CDK2/CyclinA binding, anti-His/anti-Flag; hits give high values | P30305+P24941; in the data active means z-score above about 3.2
Active calls of the source: *; · = no result shown. In the library only some 0.9% were active in any assay of this set; here they are far more common.

SMILES | TAR Tat displ | CDC25B CDK2 inh
CC(CC(=O)NCCCc1ccco1)CC1=NS(=O)(=O)c2ccccc2N1 (stereo not given) | 1.17 | ·
O=C(NCCCN1CCC(N2CCCCC2)CC1)C1CCN(c2nc3cccnc3s2)CC1 | 1.05 | ·
O=C(O)c1ccc2c(c1)[C@@H]1C=CC[C@@H]1[C@H](c1ccccc1Br)N2 | 0.61 | -0.76
O=C1c2c(O)cccc2Cc2cccc(O)c21 | 25* | ·
COCCNc1cc(N2CCN(C(=O)c3ccco3)CC2)c2noc3c2c1C(=O)c1ccccc1-3 | 2.75 | 0.55
Cn1cc(S(=O)(=O)c2ccccc2)c(=O)c2cc(Cl)ccc21 | 2.42 | -2.02
CCOc1cc(C2Nc3cccc4cccc(c34)N2)ccc1O | 8* | -4.41
COc1cccc(C2C(C#N)=C3N=C(N)c4ccccc4N3C3=C2C(=O)CCC3)c1 (stereo not given) | -1.69 | -1.68
COCCn1c(C)cc(C(=O)C(=O)Nc2nnc(-c3ccco3)s2)c1C | 30.8* | -1.56
CC(C)Cn1cc(NC(=O)Nc2cc(F)ccc2F)c2ccccc2c1=O | 1.13 | ·
COc1cc(CNc2ccc3[nH]c(=O)[nH]c3c2)cc(Br)c1OCc1cccs1 | · | 8.87*
CCN(CC)c1ccc(NC(=O)CCc2c(C)nc3c4c(C)cc(C)nc4nn3c2C)c(C)c1 | 6.36* | -0.09
COc1cc(OC)c2nc(C)c3c(c2c1)CN(C(=O)Nc1cccc(C(F)(F)F)c1)C3 | · | 15.1*
Cc1oc(C(C)(C)C)cc1C(=O)/C(C#N)=C/Nc1ccccc1 | · | 0.26
Cn1c(=O)c2c3nc4ccccc4cc3c(=O)n(C)c2n(C)c1=O | · | 20.1*
CCc1ccc(C(c2ccc(CC)o2)c2cc3c(cc2[N+](=O)[O-])OCCO3)o1 | · | 4.4*
CCCN(CCC)S(=O)(=O)c1csc(C(N)=O)c1 | 2.36 | ·
O=C(O)c1ccc([C@@H]2Nc3c(F)cccc3[C@@H]3C=CC[C@@H]32)cc1 | 9.39* | 2.16
CSc1ccc(C2CC(=O)N3CN(C)CSC3=C2C#N)cc1 (stereo not given) | 0.89 | 0.34
CCOC(=O)CC(=O)CSC1=NS(=O)(=O)c2ccccc2N1 | -0.99 | ·
O=C(O)c1ccc(CNCCC2=CCCCC2)s1 | 0.05 | -1.07
COc1ccc(C2CC(c3c(O)n(C)c(=O)[nH]c3=O)=Nc3ccccc3S2)c(OC)c1 (stereo not given) | 3.22 | -2.58
Fc1ccc(CNc2c(-c3ccccc3)nc3ncccn23)cc1 | -0.88 | ·
COc1cccc(C2CC(=O)N3CN(c4ccc(OC)cc4OC)CSC3=C2C#N)c1 (stereo not given) | -0.1 | 5.9*
CN(CC1CCCO1)S(=O)(=O)c1ccc(C(=O)Nc2sc3c(c2C(N)=O)CCC3)cc1 (stereo not given) | 7.58* | ·
SMILES | TAR Tat displ | CDC25B CDK2 inh
CC(N)=NCCCC[C@@H](N)C(=O)O | · | 0.56
COc1ccc(-c2coc3cc(O)ccc3c2=O)c(OC)c1O | 0.53 | ·
Cn1cnc(S(=O)(=O)N2CCCc3ccccc32)c1 | 2.03 | ·
Cc1ccc(CSc2nc(=O)c3c(n2C)NC(=O)CC3c2ccc(O)c(O)c2)cc1 (stereo not given) | 25.8* | -0.12
ON(Cc1ccccc1)Cc1ccccc1 | · | -1.33
C=CCOc1ccc(/C(O)=C2\C(=O)C(=O)N(CCN3CCOCC3)C2c2ccc(F)cc2)cc1C (stereo not given) | -0.7 | -1.04
CC(CC(=O)NCc1ccco1)CC1=NS(=O)(=O)c2ccccc2N1 (stereo not given) | 9.47* | ·
Cc1nc2c(C)cccn2c(=O)c1Cc1nnc(SCC(=O)Nc2ccc(C(C)C)cc2)n1C | -0.62 | -0.42
Cc1cc(C)c2oc(C(=O)Nc3nc(C)c(C(=O)OCC(C)C)s3)cc(=O)c2c1 | 2.91 | -2.25
O=C(CSc1n[nH]c(-c2ccco2)n1)c1c[nH]c2ccccc12 | 2.51 | -1.47
C=CCSc1nnc(NC(=O)c2cc(=O)c3cc(CC)ccc3o2)s1 | 9.8* | -0.88
CCC(C)NC(=O)C1=CC(c2ccc(F)cc2)=NS(=O)(=O)N1C (stereo not given) | 3.75* | -2.22
O=C1C[C@@H](c2ccc(O)cc2)Oc2cc(O[C@@H]3O[C@H](CO)[C@@H](O)[C@H](O)[C@H]3O)cc(O)c21 | 3.21 | ·
Cc1ccc(C)c(CSc2ncc(CO)n2Cc2ccc(Cl)cc2)c1 | 0.94 | ·
O=c1[nH]c(-c2ccccc2O)nc2c1Cc1cc(Cl)ccc1O2 | 2.25 | -1.3
COc1cc2c(cc1OC)CN(S(=O)(=O)c1ccc(Cl)c(C(F)(F)F)c1)CC2 | · | 0.6
Cc1ccc2c(c1)C(=O)C(=O)N2CO | 2.97 | -0.74
Oc1ccccc1-c1nc(-c2cccs2)c(-c2cccs2)[nH]1 | -0.47 | 18.3*
O=C(Nc1nnc(-c2ccco2)s1)C(=O)c1c[nH]c2ccccc12 | 17.3* | -2.1
CC(C)c1ccc(C2CC(=O)N3CN(Cc4ccccc4)CSC3=C2C#N)cc1 (stereo not given) | 0.39 | 5.02*
CN(C)CCn1c2c(c(SCC(=O)Nc3cccc(Cl)c3)nc1=O)CCC2 | 2.14 | ·
O=C(O)CSc1nc(-c2ccccc2)nc2c1Cc1ccccc1O2 | 2.5 | -0.84
Cc1ccccc1-n1c(SCc2cc(=O)n3ccccc3n2)nnc1-c1cc2occc2n1C | 0.75 | ·
N#CC1=C2SCN(c3ccccc3F)CN2C(=O)CC1c1cccc(F)c1 (stereo not given) | 0.19 | 6.6*
O=C(O)c1ccc2c3c(ccc(C(=O)O)c13)C(=O)NC2=O | 0.75 | 1.27
SMILES | TAR Tat displ | CDC25B CDK2 inh
COc1ccc(CCNS(=O)(=O)c2ccc(CN3C(=O)c4cccnc4C3=O)s2)cc1OC | 0.58 | ·
N#CC1=C2SCN(C3CCCC3)CN2C(=O)CC1c1cccs1 (stereo not given) | 1.32 | 5.9*
Cc1cc(C)c2c(n1)SCC(=O)N2Cc1cc(=O)n2ccccc2n1 | -0.06 | -2.52
O=C(O)c1ccnc(-c2cc(C(=O)O)ccn2)c1 | · | -0.69
COc1ccc([C@@H]2CC(=O)c3c(O)cc(O[C@@H]4O[C@H](CO)[C@@H](O)[C@H](O)[C@H]4OC4O[C@@H](C)[C@H](O)[C@@H](O)[C@H]4O)cc3O2)cc1O (stereo not given in full) | 4.41* | ·
Cc1c(C(=O)N2CCN(C)CC2)sc2ncn(CC(=O)N3CCC(C)CC3)c(=O)c12 | 1.31 | ·
O=C1NC(=O)/C(=C/c2ccc(-c3ccc(F)cc3O)o2)S1 | · | 0.33
CCOc1ccc(S(=O)(=O)Nc2cc(N3CCCS3(=O)=O)ccc2C)cc1 | 0.23 | ·
Cc1nn(-c2ccc(N3CCCCC3)nn2)c(C)c1CCC(=O)O | -0.31 | -0.03
O=C(O)c1cc(O)c2c(c1)C(=O)c1cc(O)cc(O)c1C2=O | 9.5* | ·
CSc1ccc(C2CC(=O)N3CN(c4ccccc4C)CSC3=C2C#N)cc1 (stereo not given) | 0.58 | 14.6*
O=C(c1ccc(Br)cc1)C(O)c1c[nH]c2ccccc12 (stereo not given) | 1.2 | 0.22
CCC1CCCCN1CCCNC(=O)C1CCCN(S(=O)(=O)N2CCCCC2)C1 (stereo not given) | 4.48* | ·
